Pol iota inh: DNA polymerase iota (human) inhibition; Q9UNA4; Pol iota fluorescent replication assay, 10 min; Potency, µM (top dose mostly 115 µM), without a hit: at the highest dose activity, negative = inhibition, usual class: inhibitors; hit rate 1% among 390,000; AID 588590
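Fluorescent replication assay read twice, at 0 min and 10 min after adding 50 nM (final) substrate. Enzyme (10 nM) and compounds were first incubated 15 min at room temperature; enzyme-free buffer wells were negative controls.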
FEN1 inh: human FEN1 inhibition; P39748; hit rate 0.35% among 390,000; Recombinant FEN1 flap cleavage, fluorescence, 15 min; Potency, µM (titrated, usually from 114 µM), without a hit: top-dose activity change, negative = inhibition, usual class: inhibitors; AID 588795; note: % is set by controls: 0 for no effect and ±100 for the full control effect; nearly all actives have a fitted effect of over 65% in size
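Concentration–response screening of FEN1 (10 nM): 15 min compound preincubation at room temperature, reaction started with 50 nM substrate and read at 0 and 15 min. Corrected, normalized data were fitted by a four-parameter Hill equation.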
POLH inh: DNA polymerase eta (human) inhibition. hit rate 1.2% among 390,000. Potency, µM (doses to about 114 µM), for inactives: at the highest dose activity change, negative = inhibition, usual class: inhibitors. recombinant Pol eta, fluorescent DNA replication assay. Q9Y253; note: % is set by controls: 0 for no effect and ±100 for the full control effect
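Fluorescent replication assay: 50 nM final substrate added after a 15 min room-temperature compound preincubation with 10 nM enzyme. Signal taken at 0 min and again at 10 min.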
Pol kappa inh: blocks human DNA polymerase kappa activity | Q9UBT6 | purified Pol kappa, fluorescent DNA synthesis assay, 10 min | Potency, µM (top dose mostly 107 µM), for the others: top-dose activity, negative = inhibition, usual class: inhibitors | hit rate 0.53% among 400,000; note: % is set by controls: 0 for no effect and ±100 for the full control effect
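Pol kappa 10 nM + cpd, 15 min RT; start w/ substrate 50 nM final; fluorescence kinetic read, 0 and 10 min. Neg ctrl: buffer, no enzyme.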
POLB inh: blocks human DNA polymerase beta activity. P06746. Pol beta primer extension/strand displacement, fluorescence kinetic. Potency, µM (series often up to 114 µM), inactives show top-dose activity change, negative = inhibition, actives largely listed as inhibitors. hit rate 1.3% among 340,000. AID 485314; note: % is set by controls: 0 for no effect and ±100 for the full control effect
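Reaction started by 50 nM substrate onto compound-treated Pol beta (10 nM, 15 min preincubation, room temperature); plates read at 0 min and 10 min. Normalized concentration-effect data fitted by four-parameter Hill equation.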
WRN inhibitor: blocks human WRN helicase; Q14191; WRN helicase unwinding, fluorescent forked duplex, kinetic; Potency, µM (highest dose often 114 µM), without a hit: top-dose activity change, negative = inhibition, usual class: inhibitors; hit rate 0.46% among 360,000; note: % is set by controls: 0 for no effect and ±100 for the full control effect; nearly all actives have a fitted effect of over 55% in size
Target sequence (Q14191 whole entry, looked up): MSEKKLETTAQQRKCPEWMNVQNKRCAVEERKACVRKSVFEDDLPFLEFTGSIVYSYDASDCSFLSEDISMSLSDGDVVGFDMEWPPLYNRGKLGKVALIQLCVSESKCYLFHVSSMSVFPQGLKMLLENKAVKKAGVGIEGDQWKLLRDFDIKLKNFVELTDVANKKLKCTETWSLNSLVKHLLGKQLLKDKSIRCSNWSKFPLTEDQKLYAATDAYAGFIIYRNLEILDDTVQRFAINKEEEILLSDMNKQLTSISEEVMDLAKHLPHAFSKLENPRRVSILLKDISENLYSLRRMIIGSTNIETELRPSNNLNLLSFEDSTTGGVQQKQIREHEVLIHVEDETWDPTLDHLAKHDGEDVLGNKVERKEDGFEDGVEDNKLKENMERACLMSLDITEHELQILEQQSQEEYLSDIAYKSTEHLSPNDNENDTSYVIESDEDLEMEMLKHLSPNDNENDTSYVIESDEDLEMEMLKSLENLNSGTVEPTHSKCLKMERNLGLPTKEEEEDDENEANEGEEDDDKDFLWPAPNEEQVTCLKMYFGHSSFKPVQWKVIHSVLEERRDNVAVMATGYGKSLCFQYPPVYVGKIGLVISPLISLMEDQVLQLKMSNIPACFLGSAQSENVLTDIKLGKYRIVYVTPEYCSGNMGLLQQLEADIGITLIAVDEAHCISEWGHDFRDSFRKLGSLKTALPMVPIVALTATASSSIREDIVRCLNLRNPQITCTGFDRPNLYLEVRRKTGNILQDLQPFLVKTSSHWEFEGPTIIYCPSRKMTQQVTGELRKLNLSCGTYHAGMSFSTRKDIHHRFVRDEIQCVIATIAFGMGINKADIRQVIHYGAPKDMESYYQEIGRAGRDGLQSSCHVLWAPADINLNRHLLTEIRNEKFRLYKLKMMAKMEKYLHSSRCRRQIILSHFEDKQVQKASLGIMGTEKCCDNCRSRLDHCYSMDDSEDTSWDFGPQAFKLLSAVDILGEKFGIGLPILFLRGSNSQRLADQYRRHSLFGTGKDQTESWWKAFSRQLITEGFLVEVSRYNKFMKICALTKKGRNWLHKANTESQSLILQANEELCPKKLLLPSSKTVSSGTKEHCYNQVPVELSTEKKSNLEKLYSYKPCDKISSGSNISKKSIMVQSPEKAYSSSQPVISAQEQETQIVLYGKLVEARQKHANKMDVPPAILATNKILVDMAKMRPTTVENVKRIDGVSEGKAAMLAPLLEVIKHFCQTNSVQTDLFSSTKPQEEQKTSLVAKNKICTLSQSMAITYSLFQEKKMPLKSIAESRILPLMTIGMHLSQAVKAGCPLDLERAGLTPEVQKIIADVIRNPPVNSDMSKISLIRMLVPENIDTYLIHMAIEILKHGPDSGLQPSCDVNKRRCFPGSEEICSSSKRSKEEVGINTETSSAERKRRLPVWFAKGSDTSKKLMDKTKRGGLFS
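Kinetic red-fluorescence monitoring (525/598 nm) tracks WRN helicase activity after 100 nM fluorophore-quencher forked duplex and 2 mM ATP are added to 20 nM enzyme pretreated 15 min at room temperature with compound.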
Active calls of the source: *; ? = inconclusive; · = not tested or not shown; ! = not active in a repeat; [ ] = dose if it differs, or a comment. Most compounds without a hit are left out; they make up all but 2.4% or so of the library. Calls come from the whole dose curve; as a rule, active = well fitted curve in the direction sought with a large enough effect; inconclusive = small, poorly fitted or top-dose-only effect, or another doubt; inactive = no such curve, though single readings can be large; an effect the other way counts as inactive or inconclusive. Potency is the fitted concentration of half-maximal effect.

SMILES | Pol iota inh | FEN1 inh | POLH inh | Pol kappa inh | POLB inh | WRN inhibitor
COc1cccc(-n2c(C)nc3c(cnn3-c3ccc(C)c(C)c3)c2=O)c1 | -2% | ? | -8% | 3% | -3% | ·
CCN(CC)c1ccccc1/C=C/[n+]1ccc(CCCCI)c2ccccc21 | ? | ? | · | 50µM* | · | ·
O=C(Nc1ccc(F)c(F)c1)c1cnn2c1NC(=C1CC1)C=C2C(F)F | -19% | -9% | · | -8% | · | ·
Cc1cc(C)cc(-n2c(SCC(=O)NCc3ccc4c(c3)OCO4)nc3ccccc3c2=O)c1 | -2% | -3% | -21% | -24% | -8% | 1%
NS(=O)(=O)Nc1c(Br)cc(Br)c2cccnc12 | 25µM* | ? | · | -4% | · | ·
COc1ccc(/C=N/c2nc3ccccc3n2C)cc1OC | 19% | -16% | -13% | 1% | 79µM* | -1%
COc1ccc2c(c1O)C(=O)c1ccccc1C2=O | · | · | · | · | 3% | ·
CCCN1CCCc2cc(CN)ccc21 | 3.2µM* | -14% | 89µM* | 0% | 10% | -2%
O=C(NC(=S)Nc1ccc(NC(=O)c2ccco2)cc1)c1ccccc1 | 89µM* | -1% | 0% | 11% | 45% | -11%[11.6 µM]
COc1ccc(-n2ncc3c(N4CCC(C(N)=O)CC4)ncnc32)cc1 | 1% | -6% | -23% | -11% | ? | 9%
COC(=O)C1=C(C)N(Cc2ccccc2)C(=O)/C1=C\c1ccco1 | 50µM* | 7% | -21% | ? | -30% | -9%[11.6 µM]
Cc1nc2ccccc2c(=O)n1Cc1ccco1 | 31% | 2% | -17% | 3% | 89% | -3%
CC(/C=N/n1c(-c2ccc(Cl)cc2)n[nH]c1=S)=C\c1ccco1 | ? | -13% | 18µM* | ? | ? | -12%[11.6 µM]
CS(=O)(=O)c1ccc(C(=O)OCC(=O)NC23CC4CC(CC(C4)C2)C3)cc1[N+](=O)[O-] | 22µM* | -11% | 16µM* | -6% | 1% | -31%[57.1 µM]
O=C1CC(c2cccs2)Sc2nc3ccccc3n21 (configuration not stated) | -10% | -4% | -6% | 2% | -27% | -2%[57.1 µM]
Cc1ccc(/C=C2\SC(=S)N(C(Cc3ccccc3)C(=O)O)C2=O)cc1 (configuration not stated) | 11% | 4% | 79µM* | -2% | 89µM* | -7%
O=C(CC1SC(=O)N(c2ccccc2)C1=O)Nc1ccc(Cl)cc1 (configuration not stated) | 58% | 0% | 5% | -19% | -12% | 25µM*
COc1cccc(-c2nc(SCc3cccc(Br)c3)n3[nH]c(=O)cc3n2)c1 | ? | -18% | ? | -43% | 13µM* | ·
COc1ccc(-c2nc3nc(C)cc(N4CCN(c5cccc(C(F)(F)F)c5)CC4)n3n2)cc1 | 18% | -6% | -18% | -6% | 14% | ·
CN[C@@H](CCCN=C(N)N)C(=O)N[C@@H](CCCCN)C(=O)N1CCC[C@H]1C(=O)N[C@@H](Cc1c[nH]c2ccccc12)C(=O)N[C@H](C(=O)N[C@H](CC(C)C)C(=O)O)C(C)(C)C | · | · | · | 7%[60.1 µM] | · | ·
O=C1C=C(Nc2ccc(O)cc2)CC(c2ccco2)C1 (configuration not stated) | -5% | 9% | ? | -3% | -21% | -2%
Cc1cc(=O)oc2cc(OCC(O)CN3CCN(c4ccc(F)cc4)CC3)ccc12 (configuration not stated) | 32% | -7% | -8% | -4% | 0% | 3%[57.1 µM]
CCOC(=O)c1ccc(N2CSC3=C(C#N)C(c4cccs4)CC(=O)N3C2)cc1 (configuration not stated) | -7% | ? | -3% | -14% | 0% | 1%
CCOc1ccc(NC(=O)CCC(=O)NNC(=O)COc2ccc(C)cc2Br)cc1 | 71µM* | -6% | -8% | 4% | ? | 6%[11.6 µM]
Nc1c(O)ccc2c1C(=O)c1ccccc1C2=O | ? | 50µM* | ? | 79µM* | 50µM* | -33%
SMILES | Pol iota inh | FEN1 inh | POLH inh | Pol kappa inh | POLB inh | WRN inhibitor
N#C/C(=C\c1cccs1)C(=O)c1ccccc1 | 28µM* | 5% | -17% | -12% | ? | ?
CCCNC(=O)c1ccc(-c2nc3ccccc3s2)s1 | ? | 5% | ? | -10% | 16µM* | -16%
CCc1ccc(S(=O)(=O)/N=C2\C=C(NS(=O)(=O)c3ccccc3)C(=O)c3ccccc32)cc1 | ? | -20% | 89µM* | -27% | ? | -12%
Cc1ccc(S(=O)(=O)COCCN2CCN(S(=O)(=O)c3ccc(C)cc3)CCC2=O)cc1 | · | · | · | -13%[60.1 µM] | · | ·
O=C1/C(=C\c2ccc(-c3ccccc3[N+](=O)[O-])o2)C(c2ccccc2)=NN1c1ccccc1 | 10µM* | -5% | 50µM* | -11% | -9% | 3%
O=C(CC1N=C2c3ccccc3N=C(SCc3ccc(Cl)cc3)N2C1=O)NCc1ccco1 (configuration not stated) | ? | -14% | 79µM* | ? | ? | -4%[11.6 µM]
O=c1ccc2ccc(O)c(O)c2o1 | 24µM* | 7.5µM* | ? | 9.5µM* | 14µM* | ·

Source: PubChem (National Center for Advancing Translational Sciences (NCATS))
